Assay outcomes (PubChem)
TDP1 cell CPT = growth inhibition of DT40 Tdp1-/-;hTDP1 cells with camptothecin (screen for TDP1 inhibitors). chicken DT40 Tdp1-/-;hTDP1 cells + 20 nM CPT, ATP luminescence, 48 h. Potency, µM (top dose mostly 46.2 µM), without a hit: at the top dose activity change, negative = growth inhibition, most hits filed as inhibitors. actives 12% (n = 420,000). AID 686979; further: potency means the concentration at half of the fitted maximal effect; nearly all actives have a fitted effect of over 55% in size
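Chicken DT40 Tdp1-/- cells stably complemented with human TDP1 were seeded at 400 cells/well in medium containing 20 nM camptothecin, exposed to pin-transferred compounds, and grown at 37 °C for at least 48 hr. Viability was read as ATP luminescence.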
Six1-Eya2 blk = inhibitors of human Six1/Eya2 interaction; actives 0.56% (n = 360,000); AID 651725; activity change, % (no concentration beside the values); AlphaScreen GST-Six1/His-Eya2 binding, biochemical; active compounds read low; in the data active means activity change below about -65%; inconclusive means mostly about -30% to -63%
Target sequence (O00167 whole entry, looked up): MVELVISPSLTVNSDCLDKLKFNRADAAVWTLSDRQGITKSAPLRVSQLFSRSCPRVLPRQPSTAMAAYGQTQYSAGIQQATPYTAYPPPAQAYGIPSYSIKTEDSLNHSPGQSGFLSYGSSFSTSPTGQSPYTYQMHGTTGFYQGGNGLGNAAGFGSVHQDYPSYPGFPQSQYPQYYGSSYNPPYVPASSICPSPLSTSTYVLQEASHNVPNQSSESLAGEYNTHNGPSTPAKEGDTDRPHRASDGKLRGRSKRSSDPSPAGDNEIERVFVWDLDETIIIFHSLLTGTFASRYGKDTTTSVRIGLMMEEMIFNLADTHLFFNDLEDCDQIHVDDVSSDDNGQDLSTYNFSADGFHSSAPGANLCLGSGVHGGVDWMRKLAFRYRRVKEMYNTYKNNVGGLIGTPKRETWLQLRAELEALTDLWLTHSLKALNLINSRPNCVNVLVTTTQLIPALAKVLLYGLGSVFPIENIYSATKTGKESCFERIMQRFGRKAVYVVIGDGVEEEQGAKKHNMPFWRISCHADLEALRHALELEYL
Target sequence (Q15475 whole entry, looked up): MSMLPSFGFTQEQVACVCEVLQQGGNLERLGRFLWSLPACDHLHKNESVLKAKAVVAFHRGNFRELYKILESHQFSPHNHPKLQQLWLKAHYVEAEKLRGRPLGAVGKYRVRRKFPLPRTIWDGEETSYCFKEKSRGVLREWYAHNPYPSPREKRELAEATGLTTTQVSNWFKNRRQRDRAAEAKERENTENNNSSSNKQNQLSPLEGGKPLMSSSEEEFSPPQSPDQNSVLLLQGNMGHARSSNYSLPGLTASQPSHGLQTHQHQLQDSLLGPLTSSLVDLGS
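Compounds are tested against tagged Six1 and Eya2 proteins bridged by glutathione donor and nickel acceptor beads; after a one-hour incubation at 37 °C without light, AlphaScreen emission is recorded.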
TDP1 block = blocks human tyrosyl-DNA phosphodiesterase 1; Q9NUW8; recombinant TDP1, AlphaScreen DNA substrate cleavage; Potency, µM (titrated, usually from 130 µM), for inactives: at the top dose activity change, negative = inhibition, usual class: inhibitors; actives 0.28% (n = 350,000); further: potency means the concentration at half of the fitted maximal effect; nearly all actives have a fitted effect of over 40% in size
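Steps: enzyme plus compound, 15 min RT; add biotin/phosphotyrosine-FITC oligonucleotide (15 nM final), react 5 min; add donor/acceptor beads (10 ug/ml final), 10 min; read AlphaScreen. Tdp1 at 1 nM final.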
CtBP-E1A blk = CtBP/E1A binding inhibition. AlphaScreen GST-E1A/His-CtBP binding, 1536-well; active compounds read low. activity change, % (test concentration not listed). actives 0.49% (n = 340,000). AID 651724; in the data active means activity change below about -65%; inconclusive means mostly about -30% to -63%
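Protein mix (5X: 125 nM each GST-E1A, His-CtBP) was incubated with pinned compound 2 h at 37 deg C in dark, in 50 mM Tris pH 8.0 buffer with 300 mM NaCl. Glutathione donor and nickel acceptor beads followed; AlphaScreen signal read after 1 h.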
IL-1B inflam inh = blocks inflammasome-driven IL-1 beta release. activity change, % at 57.5 µM. actives 4.7% (n = 360,000). THP-1 LPS/ATP IL-1B secretion, AlphaLISA, 16 h; active compounds read low. AID 743279; in the data active means activity change below about -50%; inconclusive means mostly about -30% to -49%
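Secreted IL-1B measured by AlphaLISA bead assay after 16 h compound exposure of THP-1 cells; compounds (final up to 57.5 uM) added 1 h before LPS (250 ng/mL) and ATP (1.25 mM) stimulation; lower signal means less secretion.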
TDP1 cell noCPT = qHTS for Inhibitors of human tyrosyl-DNA phosphodiesterase 1 (TDP1): qHTS in cells in absence of CPT. DT40 Tdp1-/- hTDP1 cells, no CPT, ATP luminescence, 48 h. Potency, µM (titrated, usually from 46.2 µM), inactives show at the top dose activity change, negative = growth inhibition, most hits filed as inhibitors. actives 15% (n = 420,000). AID 686978, 2013; further: potency means the concentration at half of the fitted maximal effect; nearly all actives have a fitted effect of over 55% in size
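Seeded 400 DT40-hTDP1 cells/well (vehicle DMSO, no 20 nM CPT); pinned compounds; ≥48 hr at 37 °C; CellTiter-Glo luminescence as viability measure.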
* hit, by the source's call; ? = inconclusive; / = no result shown; ! = not active in a repeat; [ ] = dose if it differs, or a comment. Compounds with a hit are over-represented: about 18% of the library has one in this group of screens. Unless noted, the call rests on the fitted dose curve; in most records, active means well fitted curve in the direction sought with a large enough effect; inconclusive means small, poorly fitted or top-dose-only effect, or another doubt; inactive means no such curve, though single readings can be large; an effect the other way counts as inactive or inconclusive. On the % scale 0 is the no-effect control and ±100 the full control effect.

SMILES	TDP1 cell CPT	Six1-Eya2 blk	TDP1 block	CtBP-E1A blk	IL-1B inflam inh	TDP1 cell noCPT
CC(C)Oc1ccc(C(=O)Nc2nnc3n2CCS3)cc1	-23.6%	/	7.7%	/	/	-20.8%
CCCc1cc(-c2n[nH]c(C(=O)OCC)c2-c2cscn2)c(O)cc1O	?	-3.9	7.6%	-4.4	-11.9	14.6µM*
NNC(=O)c1sc2nc(N3CCOCC3)c3c(c2c1N)CCCC3	-28.8%	-2.7	6.8%	/	-11.7	?
Cc1ccc2[nH]c(=O)c(CN(Cc3ccco3)Cc3nnnn3Cc3ccco3)cc2c1	?	/	0.4%	/	/	?
O=[N+]([O-])c1ccc(-c2ccn[nH]2)o1	?	2.1	0.0%	-3.5	0.0	-29.4%
COc1cccc(CNc2nc3cc(-c4ccccc4)sc3c(=O)n2C)c1OC	16.4µM*	0.0	/	-16.6	-3.8	29.1µM*
Cc1cc(C(=O)NCC2CCC3(CCN(Cc4ccc(F)cc4)CC3)O2)n(C)n1 (stereo not drawn)	-4.0%[9.04 µM]	/	/	/	/	?
C#CCOCCOCCOCCNc1nc(N2CCN(C(=O)CCCCCCCCCCNC(=O)[C@@H](CCSC)n3cc(CCO)nn3)CC2)nc(N2CCN(C(=O)CCCCCCCCCCNC(=O)[C@H](CCCN=C(N)N)n3cc(C[C@@H](C)CC)nn3)CC2)n1	25.9µM*	-10.2	15.0%	-6.9	-99.7*	?
C=C(C)CNC(=S)N=Nc1c(O)[nH]c2ccc([N+](=O)[O-])cc12	4.11µM*	?	5.1%	-11.6	12.0	4.61µM*
O=C(NC1CCS(=O)(=O)C1)Oc1ccccc1 (stereo not drawn)	?	-10.0	0.0%	1.7	17.6	25.9µM*
Cn1cc(/C=C(\C#N)C(=O)Nc2ncc(Cc3cccc(Cl)c3)s2)c2ccccc21	/	/	5.3%	/	/	/
CC(=O)c1ccc(N2CCN(C(=O)CCCCn3c(=O)[nH]c4ccccc4c3=O)CC2)cc1	13µM*	/	6.4%	/	/	16.4µM*
O=C(CCS(=O)(=O)c1ccccc1)N(CCCN1CCOCC1)c1nc2c(F)cccc2s1	2.31µM*	0.2	0.0%	-0.9	-107.1*	2.91µM*
COc1cccc(-c2cc3nc(Nc4ccc(OC)c(OC)c4)n(C)c(=O)c3s2)c1	?	-16.9	/	-22.7	?	?
Cn1c(C(=O)Nc2ccc3c(c2)OCCO3)cc2c(=O)n(C)c3ccccc3c21	13µM*	-6.4	1.3%	-9.7	-68.6*	11.6µM*
Cc1ccc(/C=N/Nc2cn[nH]c(=O)n2)o1	-0.4%	?	0.0%	-68.5*	9.4	-4.1%
CC(C)OCCCn1c(=O)c2ccccc2n2c(-c3cc(Cl)ccc3O)nnc12	?	/	8.6%	/	/	18.4µM*
CCCCN(C(=O)c1cc(S(=O)(=O)N2CCOCC2)ccc1F)c1c(N)n(CCCC)c(=O)[nH]c1=O	6.8%	3.1	/	8.3	11.4	0.4%
COc1ccc(NC(=O)CSc2ncc(-c3ccc(Cl)cc3)[nH]2)cc1OC	?	/	2.5%	/	/	14.6µM*
Cc1[nH]c2ccc(C(=O)N3CCN(c4ccc(F)cc4)CC3)cc2c1C	?	-23.8	12.7%	-14.8	0.0	-16.5%
O=C1Nc2ccccc2CCc2ccccc21	1.7%	-2.5	0.2%	-0.8	0.0	-2.8%
CCCNC(=O)C1(C)CCCN(Cc2ccc(-c3ccccn3)cc2)C1 (stereo not drawn)	16.4µM*	5.9	/	0.0	-14.2	13µM*
COc1ccc(NC2=NCCC2)cc1	13.2%	8.1	2.0%	-1.5	-9.8	-0.2%
CCCCOc1ncnc2c1[nH]c1ccc(OCC)cc12	-17.6%	-0.3	4.8%	-0.2	23.1	-17.8%
O=[N+]([O-])c1ccc(NN=Cc2cc(Br)ccc2O)nc1	2.59µM*	?	/	?	104.6	1.3µM*
SMILES	TDP1 cell CPT	Six1-Eya2 blk	TDP1 block	CtBP-E1A blk	IL-1B inflam inh	TDP1 cell noCPT
Cc1ccc(C)c(N2CCN(C(=O)C(CC(C)C)NS(=O)(=O)c3ccc4nc(C)sc4c3)CC2)c1 (stereo not drawn)	?	/	2.3%	/	/	16.4µM*
Cc1ccc(-c2cn3c(n2)sc2cc(C(=O)NC4CCCCC4)ccc23)cc1	4.11µM*	/	3.9%	/	/	4.61µM*
COc1cccc(C2CNC3(CCCC(C)C3)c3[nH]c4ccccc4c32)c1OC (stereo not drawn)	?	-28.0	/	/	?	23.1µM*
Nc1c(-c2nc(-c3ccccc3)cs2)c2ccccn2c1C(=O)c1ccc2c(c1)OCO2	18.4µM*	/	-5.1%	/	/	6.51µM*
CCCCc1nc2ccccc2c(=O)n1NC(=O)c1c(O)c2c(n(CC(C)C)c1=O)CCCC2	14.6µM*	-0.5	-4.2%	0.0	38.9	9.2µM*
NC(=O)CC(NC(=O)Cc1ccc(Cl)cc1)c1ccc(NC2CCCCCCC2)c([N+](=O)[O-])c1 (stereo not drawn)	-24.5%	0.1	/	-7.9	-12.5	-9.4%
O=S1(=O)N=C(Oc2ccccc2F)c2ccccc21	/	/	2.8%	/	/	/
COc1ccc(CNCc2ccc(OC)c3ccccc23)cc1	?	6.5	/	1.9	-76.4*	?
Cc1ccc(CN2C(=O)CCC2C(=O)NCCN2CCOCC2)cc1 (stereo not drawn)	2.3%	1.9	-2.0%	6.7	1.1	4.8%
CCN1C(=O)/C(=C/c2nc3ccccc3c(=O)n2-c2ccc(C)cc2)c2ccccc21	23.1µM*	16.6	4.2%	1.2	/	18.4µM*
O=C(CCNS(=O)(=O)c1cccc2nonc12)NC1CCCc2ccccc21 (stereo not drawn)	2.1%	2.6	3.3%	-10.5	13.6	-16.8%
C#CCOCCOCCOCCNc1nc(N2CCN(C(=O)[C@H](CCCCN)n3cc([C@@H](N)CC(C)C)nn3)CC2)nc(N2CCN(C(=O)[C@H](Cc3ccc(O)cc3)n3cc([C@@H](N)CC(C)C)nn3)CC2)n1	0.3%	-3.9	3.8%	-17.0	7.6	0.2%
COc1cccc(CNCCOCCO)c1OC	8.5%	?	0.0%	5.9	5.8	-1.6%
CC(=O)c1ccccc1N(C(=O)c1ccco1)C(C(=O)NC1CCCC1)c1ccc(C)cc1 (stereo not drawn)	-10.1%	-0.2	3.2%	1.6	4.6	-22.2%
CCOc1ccc(-n2nc3ccc(NC(=O)Cc4ccccc4)cc3n2)cc1	3.66µM*	/	-4.0%[12.3 µM]	/	/	3.66µM*
Cc1ccc2cc3c(N)c4c(C)ccc(C)c4nc3nc2c1	?	0.5	-5.3%	/	19.6	?
O=C(CSc1nc2ccccc2c(=O)n1-c1ccc(F)c(Cl)c1)Nc1cccc(S(=O)(=O)N2CCOCC2)c1	16.4µM*	-1.9	2.6%	-1.3	8.8	?
COc1ccc(S(=O)(=O)N(C)C)cc1NCC(=O)Nc1ccc(F)cc1F	-2.9%	39.4	0.0%	6.3	10.1	?
